Assay [1] can be described thus: yeast TOR pathway RPL19A-GFP modulators, primary screen, cell-based, S. cerevisiae, multiplex flow cytometry (AID 1862; in the data active = percent of DMSO control GFP below about 86%;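 also: lower values mimic rapamycin by blocking the RPL19A rise seen in DMSO cells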). Conditions: S. cerevisiae RPL19A-GFP strain, flow cytometry fluorescence, 3 h; at 10 µM; stronger effect = lower value.
A short description of assay [2]: modulators of MEP2-GFP levels in yeast, primary screen, S. cerevisiae, multiplex flow cytometry (AID 1867;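 active = GFP response, as percent of the DMSO control, above the screen-wide mean plus 3 SD, about 139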;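 also: median GFP channel fluorescence of barcode-gated MEP2-GFP cells measured by flow cytometry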). Conditions: S. cerevisiae MEP2-GFP strain, 3 h, at 10 µM, stronger effect = higher value, 100% means same as DMSO wells.
Assay [3] is described as follows: modulators of CIT2-GFP expression in yeast, primary screen, S. cerevisiae, GFP fusion, multiplex flow cytometry (AID 1870;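 active = percent response above a set limit, the screen-wide mean plus 3 SD, cut at about 130% in these data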;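 also: barcoded CIT2-GFP strain pooled with four other GFP strains with rapamycin as positive control; median GFP fluorescence per well over plate mean of DMSO wells so 100% = DMSO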). Conditions: 3 h, at 10 µM, stronger effect = higher value. In general terms: Flow cytometry measures light scatter and fluorescence of single cells or particles in a stream.
The nature of assay [4]: modulators of LAP4-GFP expression in yeast, primary screen, S. cerevisiae, multiplex flow cytometry (AID 1873;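 active = GFP signal, as percent of the solvent control, above the screen mean plus 3 SD, about 149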). Conditions: 3 h, at 10 µM, stronger effect = higher value.
A short description of assay [5]: modulators of AGP1-GFP expression in yeast TOR pathway, primary screen, cell-based, multiplex flow cytometry, S. cerevisiae (AID 1887;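 active = GFP signal above the screen-wide mean plus 3 SD, that is over about 124.5% of the solvent control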;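 also: AGP1-GFP fusion strain of S. cerevisiae within a five-strain barcoded multiplex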). Conditions: 3 h, at 10 µM, stronger effect = higher value.
Assay [6] is described as follows: inhibitors of CD8+ T cell-vesicle binding, pilot screen, LFA-1/ICAM-1 modulator project, MLPCN validation set, flow cytometry (AID 2523).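 As to vesicle binding response: mean PE anti-B7-1 fluorescence of CD8+ cells relative to row control; 100% = QL9-loaded vesicles with DMSO vehicle in the same plate row.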 Conditions: 2C mouse CD8+ T cells, at 7 µM, stronger effect = lower value; double positive events: measured here: CD8+/vesicle+ event percentage.
The target in assay [7] is Integrin beta-1 (Homo sapiens) + Integrin alpha-4 (Homo sapiens) (UniProt P13612+P05556). As to the kind of experiment: inhibition of HUTS-21 binding to VLA-4, pilot screen, VLA-4 allosteric modulator project, U937 cells, HUTS-21 mAb, flow cytometry, validation set (AID 2674;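 active = inhibition above 50%, about 3 SD of the validation set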;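 also: antibody binding induced by the VLA-4 ligand LDV present at three times its Kd; 0% = LDV ligand with antibody and no compound and 100% = antibody without LDV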). Conditions: HUTS-21 LIBS mAb binding, at 6.7 µM, stronger effect = higher value, binding induced by LDV ligand.

Assay [8] can be described thus: superoxide lowering in aged yeast cells, pilot screen, validation compound set (AID 2706;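 active = superoxide response below 65% of plate, a cut near 3 SD across the whole screen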;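 also: yeast exposed to compound for one week at 30 degrees C before staining; 100% = mean of all compound wells on the same plate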). Conditions: S. cerevisiae aging, superoxide DHE fluorescence; at 10 µM; stronger effect = lower value.
The target of assay [9] is Beta-adrenergic receptor kinase 1 (Homo sapiens) (UniProt P25098). Briefly: GRK2 binders displacing RNA aptamer, biochemical, validation, human GRK2, bead flow cytometry (AID 488806;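 active = aptamer binding inhibition above 30%, about 3 SD of noise from non-fluorescent compounds; inactive = inhibition at or below 30%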). Conditions: bead-bound GRK2, FAM-aptamer displacement, at 10 µM, stronger effect = higher value.
Assay [10] deals with Beta-2 adrenergic receptor (Homo sapiens) (UniProt P07550). Briefly: beta2AR agonists driving receptor internalization, pilot screen, cell-based, FAP fluorogen, flow cytometry, validation set (AID 504459;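 active = percent response above 42, roughly 3 SD of non-fluorescent test compounds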;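 also: agonist-driven loss of surface beta2AR via internalization measured by FAP dye flow cytometry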). Conditions: Am2.2-beta2AR cells, FAP surface receptor flow cytometry; at 10 µM; stronger effect = higher value.
Assay [11] has as its target AP-2 complex subunit beta (Homo sapiens) (UniProt P63010). Briefly: inhibitors of arrestin peptide binding to AP2, pilot screen, biochemical, validation set, GST-AP2 beads, flow cytometry (AID 504541;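 active = inhibition above 54%, about 3 SD of non-fluorescent compounds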;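 also: AP2 carries R879A mutation and is captured from E. coli lysate; bead-bound FITC arrestin peptide fluorescence measuring arrestin peptide binding to AP2; 0% = DMSO wells and 100% = excess unlabeled arrestin peptide control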). Conditions: FITC arrestin peptide, at 10 µM, stronger effect = higher value, AP2 beta2 appendage fragment, R879A mutant.
A short description of assay [12]: yeast V-ATPase proton transport modulators, S. cerevisiae, pHLuorin, HTS validation (AID 504600; in the data active = response above about 15%;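 also: plate controls were DMSO for no effect and reference compound for full effect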). Conditions: S. cerevisiae pHLuorin cytosolic pH, at 10 µM, stronger effect = higher value.
For assay [13], the system named is anti-desmoglein-3 scFv antibody binding to human DSG3. As to the kind of experiment: inhibitors of anti-DSG3 scFv binding to DSG3, pilot screen, biochemical, validation compound set, bead-based, flow cytometry (AID 588368;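 active = binding below the plate cutoff, the plate median minus 3 SD, with a reading above zero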;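 also: signal is the median channel fluorescence of bead-bound GFP antibody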). Conditions: Protein G beads, DSG3-Fc, scFv-GFP binding, at 10 µM, stronger effect = lower value.
The nature of assay [14]: inhibitors of fungal efflux pumps CDR1, CDR2, MDR1, pilot screen, validation compound set, multiplex, phenotypic (AID 588506;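 active = efflux inhibition above 0.42, the validation set average plus 4 SD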;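 also: Nile Red retained in cells so higher fluorescence means more efflux inhibition; 0 = negative control wells and 1 = enniatin B 25 µM full block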). Conditions: S. cerevisiae pump-expressing triplex, Nile Red efflux flow cytometry; at 10 µM; stronger effect = higher value; the pumps come from Candida albicans.
Assay [15] concerns the target ATP-binding cassette sub-family B member 6 (Homo sapiens) (UniProt Q9NP58). Briefly: ABCB6 transporter inhibitors, pilot screen, K562-ABCB6 cells, flow cytometry, validation set (AID 588550;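 active = inhibition above the screen-wide mean plus 3 SD, about 51%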;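 also: 0% = DMSO wells and 100% = benzethonium chloride 70 µM positive control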). Conditions: K562-ABCB6 porphyrin accumulation, 1 h, at 10 µM, stronger effect = higher value.
A short description of assay [16]: promoters of myeloid differentiation in arrested cells, primary screen, cell-based, GFP/MAC1 double positive, flow cytometry, validation set (AID 588685;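 active = differentiation response of at least 50%, scaled between solvent and reference control, from cells with both markers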;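 also: compound exposure lasts four days before antibody staining and flow analysis; 0% = DMSO wells and 100% = 5 µM fulvestrant positive control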). Conditions: ER-HoxA9 marrow cells, stronger effect = higher value, normalized: vehicle 0, fulvestrant 100.

Inconclusive results are not listed. The source made the active and inactive calls.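 The calls were made as follows, unless noted: active = response below a set limit, under 55% cells CD8-positive and vesicle-bound, and CD8 cells' 90th-percentile brightness under 279; inactive = the rest.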

AP-2 complex subunit beta (Homo sapiens), sequence (P63010 whole entry, looked up, the tested form may be a part, one chain of several): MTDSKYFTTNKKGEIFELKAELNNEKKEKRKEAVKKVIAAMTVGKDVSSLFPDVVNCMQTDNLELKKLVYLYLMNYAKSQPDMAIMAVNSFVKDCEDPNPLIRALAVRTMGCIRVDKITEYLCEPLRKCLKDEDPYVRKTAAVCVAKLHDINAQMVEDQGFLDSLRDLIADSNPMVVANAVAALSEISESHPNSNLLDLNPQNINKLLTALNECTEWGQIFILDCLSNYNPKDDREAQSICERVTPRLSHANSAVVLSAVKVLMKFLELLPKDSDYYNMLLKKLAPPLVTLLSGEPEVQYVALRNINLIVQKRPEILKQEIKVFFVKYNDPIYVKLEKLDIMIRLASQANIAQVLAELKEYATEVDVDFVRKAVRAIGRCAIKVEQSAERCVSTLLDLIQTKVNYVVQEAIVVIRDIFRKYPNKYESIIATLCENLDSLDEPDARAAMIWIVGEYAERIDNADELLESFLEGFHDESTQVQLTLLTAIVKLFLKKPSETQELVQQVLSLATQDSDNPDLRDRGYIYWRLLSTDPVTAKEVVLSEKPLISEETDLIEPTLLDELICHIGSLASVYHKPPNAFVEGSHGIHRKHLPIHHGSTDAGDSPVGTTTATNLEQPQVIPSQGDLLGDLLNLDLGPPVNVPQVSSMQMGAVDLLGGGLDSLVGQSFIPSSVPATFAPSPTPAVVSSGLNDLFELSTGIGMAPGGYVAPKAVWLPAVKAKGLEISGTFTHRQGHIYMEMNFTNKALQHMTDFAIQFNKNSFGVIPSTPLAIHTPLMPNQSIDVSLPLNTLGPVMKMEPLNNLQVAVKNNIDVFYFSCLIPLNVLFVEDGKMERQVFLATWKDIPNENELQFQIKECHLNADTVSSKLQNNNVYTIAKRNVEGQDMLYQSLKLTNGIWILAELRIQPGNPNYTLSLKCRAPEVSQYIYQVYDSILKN
ATP-binding cassette sub-family B member 6 (Homo sapiens), sequence (Q9NP58 whole entry, looked up): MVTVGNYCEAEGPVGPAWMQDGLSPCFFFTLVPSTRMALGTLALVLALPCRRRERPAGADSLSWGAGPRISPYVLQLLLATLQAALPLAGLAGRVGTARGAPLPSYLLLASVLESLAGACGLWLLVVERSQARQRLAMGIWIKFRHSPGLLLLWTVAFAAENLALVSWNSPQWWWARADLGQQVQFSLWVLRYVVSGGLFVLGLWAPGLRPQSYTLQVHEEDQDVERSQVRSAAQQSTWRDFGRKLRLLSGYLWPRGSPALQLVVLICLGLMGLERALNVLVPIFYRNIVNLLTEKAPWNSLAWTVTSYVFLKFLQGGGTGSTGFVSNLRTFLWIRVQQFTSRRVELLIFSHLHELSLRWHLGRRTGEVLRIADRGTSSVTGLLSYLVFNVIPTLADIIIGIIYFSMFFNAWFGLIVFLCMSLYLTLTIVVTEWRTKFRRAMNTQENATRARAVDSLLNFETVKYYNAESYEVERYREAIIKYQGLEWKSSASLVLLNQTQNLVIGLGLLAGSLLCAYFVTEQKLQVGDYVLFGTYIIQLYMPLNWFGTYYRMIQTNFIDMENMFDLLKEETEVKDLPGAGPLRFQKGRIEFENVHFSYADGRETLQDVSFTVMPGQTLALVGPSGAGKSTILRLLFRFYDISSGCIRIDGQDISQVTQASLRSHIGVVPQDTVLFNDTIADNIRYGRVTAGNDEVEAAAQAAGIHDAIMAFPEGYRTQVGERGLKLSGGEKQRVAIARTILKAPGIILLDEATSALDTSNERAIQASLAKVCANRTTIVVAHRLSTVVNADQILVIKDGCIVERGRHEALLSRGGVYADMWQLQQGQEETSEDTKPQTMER
Integrin beta-1 (Homo sapiens) + Integrin alpha-4 (Homo sapiens), sequence (P05556 whole entry, looked up): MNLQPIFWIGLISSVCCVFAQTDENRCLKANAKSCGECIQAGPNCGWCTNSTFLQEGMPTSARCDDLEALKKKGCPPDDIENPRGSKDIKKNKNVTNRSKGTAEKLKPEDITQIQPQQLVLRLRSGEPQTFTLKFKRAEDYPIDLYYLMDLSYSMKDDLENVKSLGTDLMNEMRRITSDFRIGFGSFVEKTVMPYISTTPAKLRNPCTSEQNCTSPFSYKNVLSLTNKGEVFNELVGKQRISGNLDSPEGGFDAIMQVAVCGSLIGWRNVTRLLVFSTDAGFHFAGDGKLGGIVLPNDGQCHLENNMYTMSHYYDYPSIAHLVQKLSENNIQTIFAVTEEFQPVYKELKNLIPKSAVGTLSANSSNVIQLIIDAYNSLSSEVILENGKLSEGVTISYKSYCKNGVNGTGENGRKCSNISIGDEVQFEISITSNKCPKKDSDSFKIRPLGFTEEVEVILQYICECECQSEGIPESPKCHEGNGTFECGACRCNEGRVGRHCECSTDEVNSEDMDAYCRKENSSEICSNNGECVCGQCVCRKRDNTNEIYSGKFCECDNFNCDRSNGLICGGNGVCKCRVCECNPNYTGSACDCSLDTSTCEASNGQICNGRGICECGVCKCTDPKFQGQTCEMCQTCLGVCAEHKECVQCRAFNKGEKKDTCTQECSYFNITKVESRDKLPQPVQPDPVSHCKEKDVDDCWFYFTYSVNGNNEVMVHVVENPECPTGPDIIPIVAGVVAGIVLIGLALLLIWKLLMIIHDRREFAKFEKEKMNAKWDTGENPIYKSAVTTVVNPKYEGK
Integrin beta-1 (Homo sapiens) + Integrin alpha-4 (Homo sapiens), sequence (P13612 whole entry, looked up): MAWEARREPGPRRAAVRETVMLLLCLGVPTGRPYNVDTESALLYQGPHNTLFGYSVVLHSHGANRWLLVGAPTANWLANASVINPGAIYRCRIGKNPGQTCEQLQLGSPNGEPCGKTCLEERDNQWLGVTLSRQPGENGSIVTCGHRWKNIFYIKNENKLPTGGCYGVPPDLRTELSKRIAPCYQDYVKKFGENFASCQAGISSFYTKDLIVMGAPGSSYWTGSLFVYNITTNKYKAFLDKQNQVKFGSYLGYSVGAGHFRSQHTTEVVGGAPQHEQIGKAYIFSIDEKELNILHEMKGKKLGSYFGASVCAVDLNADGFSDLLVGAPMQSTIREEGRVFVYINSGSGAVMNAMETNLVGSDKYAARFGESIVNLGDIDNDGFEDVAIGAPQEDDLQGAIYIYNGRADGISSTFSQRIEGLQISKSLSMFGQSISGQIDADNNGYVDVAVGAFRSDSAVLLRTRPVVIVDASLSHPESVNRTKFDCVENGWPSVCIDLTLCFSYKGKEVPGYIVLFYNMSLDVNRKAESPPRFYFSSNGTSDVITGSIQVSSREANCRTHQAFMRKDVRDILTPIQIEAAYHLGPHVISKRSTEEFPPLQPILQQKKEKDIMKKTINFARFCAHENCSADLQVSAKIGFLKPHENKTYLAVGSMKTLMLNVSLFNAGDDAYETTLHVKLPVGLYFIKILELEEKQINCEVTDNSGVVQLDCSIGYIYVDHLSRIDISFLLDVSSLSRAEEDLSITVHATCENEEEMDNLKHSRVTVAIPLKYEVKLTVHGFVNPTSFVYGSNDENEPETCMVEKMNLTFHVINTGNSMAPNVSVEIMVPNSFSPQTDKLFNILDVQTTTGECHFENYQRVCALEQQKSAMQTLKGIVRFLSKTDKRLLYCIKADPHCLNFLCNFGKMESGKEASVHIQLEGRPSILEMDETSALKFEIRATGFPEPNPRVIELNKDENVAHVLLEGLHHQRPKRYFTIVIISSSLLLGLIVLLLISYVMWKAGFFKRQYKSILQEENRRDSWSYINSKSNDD
Beta-adrenergic receptor kinase 1 (Homo sapiens), sequence (P25098 whole entry, looked up): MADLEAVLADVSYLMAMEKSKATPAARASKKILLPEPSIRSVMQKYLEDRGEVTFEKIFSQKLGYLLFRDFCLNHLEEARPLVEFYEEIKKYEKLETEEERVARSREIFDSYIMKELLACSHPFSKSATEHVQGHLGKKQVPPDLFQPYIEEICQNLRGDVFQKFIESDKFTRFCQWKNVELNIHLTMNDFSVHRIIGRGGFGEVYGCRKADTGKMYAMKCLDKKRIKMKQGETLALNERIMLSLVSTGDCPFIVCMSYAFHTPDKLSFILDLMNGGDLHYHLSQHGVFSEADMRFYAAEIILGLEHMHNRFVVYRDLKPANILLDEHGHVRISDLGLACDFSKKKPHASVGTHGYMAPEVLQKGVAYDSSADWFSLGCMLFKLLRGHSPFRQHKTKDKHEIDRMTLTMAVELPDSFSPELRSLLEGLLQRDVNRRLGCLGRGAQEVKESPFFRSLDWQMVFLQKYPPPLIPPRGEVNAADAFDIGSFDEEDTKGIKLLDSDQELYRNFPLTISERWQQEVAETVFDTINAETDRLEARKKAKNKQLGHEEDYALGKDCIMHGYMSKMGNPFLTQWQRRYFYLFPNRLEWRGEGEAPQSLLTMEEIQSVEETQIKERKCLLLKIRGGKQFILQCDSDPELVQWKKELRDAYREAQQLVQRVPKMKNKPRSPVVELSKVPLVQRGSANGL
Beta-2 adrenergic receptor (Homo sapiens), sequence (P07550 whole entry, looked up): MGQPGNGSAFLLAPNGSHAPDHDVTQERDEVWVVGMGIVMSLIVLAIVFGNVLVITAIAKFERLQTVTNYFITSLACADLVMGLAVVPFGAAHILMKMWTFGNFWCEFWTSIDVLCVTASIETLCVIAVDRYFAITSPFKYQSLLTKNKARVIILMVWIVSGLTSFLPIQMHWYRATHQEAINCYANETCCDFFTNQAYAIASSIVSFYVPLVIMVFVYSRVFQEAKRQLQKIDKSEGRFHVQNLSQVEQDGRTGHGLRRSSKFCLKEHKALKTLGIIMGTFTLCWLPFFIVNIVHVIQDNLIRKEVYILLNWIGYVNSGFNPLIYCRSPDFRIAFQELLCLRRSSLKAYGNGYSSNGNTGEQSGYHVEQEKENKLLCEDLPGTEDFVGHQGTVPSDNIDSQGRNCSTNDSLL

Usually inhibition stands for the change of the read-out against control, counted positive when it falls. Take `Cc1c(O)c(=O)ccn1C`: in [1], the percent of DMSO control GFP was 90.4% (inactive). For the same molecule, the GFP response vs DMSO in assay [2] was 121% (inactive); in [4], 76.5% (inactive). For the same molecule, the percent response of DMSO control in assay [3] is 103% (inactive). For the same molecule, in assay [5], the GFP response, % of DMSO was 95.4% (inactive). In [6], this molecule showed a double positive events of 64.3%. Further, in assay [6], the vesicle binding response is 412% (inactive). Besides, the results for the inhibition in assay [7], in assay [11] and in assay [15] were 6.46% (inactive), -9.42% (inactive) and 9% (inactive), respectively. Also, the superoxide response (% of plate) in [8] was 99.1% (inactive). The aptamer binding inhibition in [9] is 1% (inactive). Moreover, the response in [10] is -11.3% (inactive); in assay [12], 3.11% (inactive). The binding (% of control) in assay [13] is 102% (inactive). Moreover, in [14], the efflux inhibition (fraction of control) was 0.27 (inactive). In assay [16], the differentiation response is -3.28% (inactive).
As to `CC1(C)O[C@@H]2C[C@H]3[C@@H]4C[C@H](F)C5=CC(=O)C=C[C@]5(C)[C@@]4(F)[C@@H](O)C[C@]3(C)[C@]2(C(=O)CO)O1`, the percent of DMSO control GFP in assay [1] was 102% (inactive). In addition, the GFP response vs DMSO in assay [2] and in assay [4] was 102% (inactive) in each case. For the same molecule, the percent response of DMSO control in [3] is 105% (inactive). The GFP response, % of DMSO in [5] is 111% (inactive). In assay [6], the double positive events amounted to 57.8%. Moreover, the vesicle binding response in assay [6] is 113% (inactive). Further, the results for the inhibition in assay [7], in assay [11] and in [15] were -5.11% (inactive), -10.8% (inactive) and 19% (inactive), respectively. For the same molecule, the superoxide response (% of plate) in [8] was 103% (inactive). In assay [9], the aptamer binding inhibition is 1% (inactive). Moreover, the response in [10] was 6.68% (inactive); in [12] it was 0.85% (inactive). Besides, in assay [13], the binding (% of control) is 104% (inactive). For the same molecule, the efflux inhibition (fraction of control) in assay [14] is -0.025 (inactive). In assay [16], the differentiation response was -8.96% (inactive).
On to `CC1(C)CC(NC(=O)C23CCC(C)(C(=O)C2=O)C3(C)C)CC(C)(C)N1` (stereo not drawn), for which the percent of DMSO control GFP in [1] was 99% (inactive). In addition, the figures for the GFP response vs DMSO in [2] and in assay [4] were 112% (inactive) and 116% (inactive), respectively. For the same molecule, the percent response of DMSO control in assay [3] was 88.2% (inactive). Moreover, the GFP response, % of DMSO in assay [5] is 99.2% (inactive). Further, the double positive events in [6] turned out to be 65.1%. In addition, the vesicle binding response in assay [6] is 166% (inactive). The inhibition was 10.5% (inactive) in assay [7], -0.24% (inactive) in assay [11] and 13% (inactive) in assay [15]. Also, the superoxide response (% of plate) in assay [8] was 96.1% (inactive). Further, in assay [9], the aptamer binding inhibition is 3% (inactive). The response in assay [10] is -4.74% (inactive); in assay [12] it was 6.45% (inactive). In addition, in assay [13], the binding (% of control) was 99.7% (inactive). In addition, the efflux inhibition (fraction of control) in assay [14] was 0.19 (inactive). Also, in assay [16], the differentiation response is 12% (inactive).
As for `O=C(Cc1ccccc1)NCC(=O)OCC(=O)c1ccccc1Cl`, the percent of DMSO control GFP in assay [1] was 98.3% (inactive). Further, the GFP response vs DMSO is 112% (inactive) in [2] and 74.3% (inactive) in [4]. The percent response of DMSO control in [3] is 107% (inactive). Further, in assay [5], the GFP response, % of DMSO is 93.3% (inactive). The molecule further had a double positive events in assay [6] of 76.4%. Moreover, in assay [6], the vesicle binding response is 296% (inactive). Besides, the inhibition in [7] is -2.27% (inactive); in [11] it was -4.1% (inactive); in assay [15], 17% (inactive). Besides, the superoxide response (% of plate) in assay [8] is 92.9% (inactive). Further, the aptamer binding inhibition in assay [9] was 4% (inactive). The response in assay [10] is -1.13% (inactive); in [12] it was 3.49% (inactive). The binding (% of control) in assay [13] was 106% (inactive). Besides, the efflux inhibition (fraction of control) in assay [14] is -0.42 (inactive). Moreover, the differentiation response in assay [16] is -0.82% (inactive).
